From PubChem BioAssay (NCATS)
Inconclusive results are not listed. Calls of active or inactive are those of the source. Unless noted, the call rests on the fitted dose curve. Peptide text beside a SMILES is read from it. * marks the point of attachment. Cbz = O=C(OCc1ccccc1)*

How the values were obtained:
[1] = qHTS for Inhibitors of the Functional Ribonucleoprotein Complex (vRNP) of Lassa (LASV) Arenavirus: LASV Primary Screen - GLuc reporter signal (AID 1347082; calls by dose curve; tested in HEK293 reporter line; further: nearly all actives have a fitted effect of over 60% in size)
[2] = qHTS for Inhibitors of the Functional Ribonucleoprotein Complex (vRNP) of Lassa (LASV) Arenavirus: Viability assay - alamar blue signal for LASV Primary Screen (AID 1347083; calls by dose curve; tested in HEK293 reporter line; further: nearly all actives have a fitted effect of over 80% in size)
[3] = qHTS for Inhibitors of the Functional Ribonucleoprotein Complex (vRNP) of Lymphocytic Choriomeningitis Arenaviruses (LCMV): Viability assay - alamar blue signal for LCMV Primary Screen (AID 1347085; calls by dose curve; tested in HEK293 reporter line; further: nearly all actives have a fitted effect of over 80% in size)
[4] = molecular target: Nucleoprotein (Lymphocytic choriomeningitis virus (strain Armstrong)) (UniProt P09992); experiment: qHTS for Inhibitors of the Functional Ribonucleoprotein Complex (vRNP) of Lymphocytic Choriomeningitis Arenaviruses (LCMV): LCMV Primary Screen - GLuc reporter signal (AID 1347086); further: nearly all actives have a fitted effect of over 70% in size
[5] = Cytotoxicity counterscreen for inhibitors of SARS-CoV-2 cell entry (AID 1645845); further: nearly all actives have a fitted effect of over 50% in size
Procedure, shortened: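 Counterscreen run in the same HEK293-ACE2 line as the pseudotyped-particle entry assay, without particles. Viability after 48 h at 37 C was read as ATP luminescence, scaled between cell-containing and cell-free wells.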

[6] = Primary qHTS to identify inhibitors of SARS-CoV-2 cell entry (AID 1645846); conditions: activity change, negative = inhibition: at 57.1 µM (top of the series) unless noted; further: nearly all actives have a fitted effect of over 45% in size
Procedure, shortened: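 HEK293-ACE2 (Expi293F, stable hACE2), 1500 cells/well, o/n 37C; cpd 23 nL pin, 1 h; MLV-PP w/ SARS-CoV-2-S (Wuhan-Hu-1, Δ19 C-term); 48 h 37C; Bright-Glo luminescence; normalized vs S-PP and bald PP.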
Potency means the concentration at half of the fitted maximal effect.

Chain of Nucleoprotein (Lymphocytic choriomeningitis virus (strain Armstrong)) (P09992 whole entry, looked up): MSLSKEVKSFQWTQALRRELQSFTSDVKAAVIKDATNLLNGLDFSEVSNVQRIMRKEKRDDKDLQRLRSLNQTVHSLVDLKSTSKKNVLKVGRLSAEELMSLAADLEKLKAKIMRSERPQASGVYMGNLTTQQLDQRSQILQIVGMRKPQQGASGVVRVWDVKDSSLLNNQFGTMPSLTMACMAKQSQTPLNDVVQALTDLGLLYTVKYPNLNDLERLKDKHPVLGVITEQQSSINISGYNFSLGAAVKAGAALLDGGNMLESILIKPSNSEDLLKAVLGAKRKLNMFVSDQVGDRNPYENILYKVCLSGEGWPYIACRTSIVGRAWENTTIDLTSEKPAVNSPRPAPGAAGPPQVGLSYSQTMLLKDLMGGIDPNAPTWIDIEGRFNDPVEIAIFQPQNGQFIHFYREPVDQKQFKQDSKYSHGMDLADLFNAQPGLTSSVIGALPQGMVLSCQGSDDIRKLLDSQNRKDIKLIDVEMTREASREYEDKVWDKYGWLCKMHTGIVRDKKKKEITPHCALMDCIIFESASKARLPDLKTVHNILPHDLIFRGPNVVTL

COc1cc2nccc(Oc3ccc(NC(=O)Nc4ccc(F)cc4F)c(F)c3)c2cc1OC
inactive: Potency [1] | Potency [2] | Potency [3] | Potency [4] | Potency [5]

O=C(O)C1=CC(O)C(O)[C@H](O)C1 (stereo partly specified)
-8.99%: activity change, negative = inhibition [6]
inactive: Potency [1] | Potency [2] | Potency [3] | Potency [4] | Potency [5]

COC(=O)[C@H](c1ccccc1Cl)N1CCc2sccc2C1
inactive: Potency [1] | Potency [2] | Potency [3] | Potency [4] | Potency [5]
-28.2%: activity change, negative = inhibition [6]

O=C(O)CCCCC(CCSCc1ccccc1)SCc1ccccc1 (stereo unspecified)
inactive: Potency [1] | Potency [2] | Potency [3] | Potency [4] | Potency [5]
-0.966%: activity change, negative = inhibition [6]

Cn1c(=O)c(-c2c(Cl)cccc2Cl)cc2cnc(Nc3cccc(C(=O)O)c3)nc21
inactive: Potency [1] | Potency [2] | Potency [3] | Potency [4] | Potency [5] | Potency [6]

CC1(COc2ccc3c(c2)ncn3-c2ccc3cccc(N4CCC(N)CC4)c3n2)COC1
active: Potency [1] 0.0544 µM | Potency [5] 28.2 µM | Potency [6] 10 µM
inactive: Potency [2] | Potency [3] | Potency [4]

CC(C)[C@H](O)C(=O)N[C@@H](C)C(=O)N[C@@H]1C(=O)N(C)CCc2ccccc21
4.11%: activity change, negative = inhibition [6]
inactive: Potency [1] | Potency [2] | Potency [3] | Potency [4] | Potency [5]

O=C(CO)N1CCC(c2[nH]nc(-c3ccc(Cl)cc3)c2-c2ccncn2)CC1
-14.2%: activity change, negative = inhibition [6]
inactive: Potency [1] | Potency [2] | Potency [3] | Potency [4] | Potency [5]

CC(=O)OC1C(C)OC(Oc2c(-c3ccc(O)cc3)oc3cc(O)cc(O)c3c2=O)C(O)C1OC(C)=O (stereo unspecified)
inactive: Potency [1] | Potency [2] | Potency [3] | Potency [4] | Potency [5] | Potency [6]

CC(NCCc1ccc(O)cc1)C(O)c1ccc(O)cc1 (stereo unspecified)
-5.33%: activity change, negative = inhibition [6]
inactive: Potency [1] | Potency [2] | Potency [3] | Potency [4] | Potency [5]

CCOC(=O)C1=C(O)C(=O)N(Cc2ccccc2)C1
inactive: Potency [1] | Potency [2] | Potency [3] | Potency [4] | Potency [5] | Potency [6]

Cc1noc(-c2ccc(CSCCC(=O)O)cc2)c1NC(=O)OC(C)c1ccccc1Cl (stereo unspecified)
-12.6%: activity change, negative = inhibition [6]
inactive: Potency [1] | Potency [2] | Potency [3] | Potency [4] | Potency [5]

CCCCC(F)(F)[C@@]1(O)CC[C@H]2[C@H](CC(=O)[C@@H]2CCCCCCC(=O)O)O1
inactive: Potency [1] | Potency [2] | Potency [3] | Potency [4] | Potency [5] | Potency [6]

CC(C)C[C@@H](C=O)NC(=O)[C@H](CC(C)C)NC(=O)[C@H](CC(C)C)NC(=O)OCc1ccccc1 (Cbz-Leu-Leu-Leu-aldehyde)
-96.8%: activity change, negative = inhibition [6]
active: Potency [1] 1.93 µM | Potency [2] 4.32 µM | Potency [3] 5.44 µM | Potency [4] 3.43 µM | Potency [5] 1.12 µM

CC(Oc1ccc(O)cc1)(P(=O)(O)O)P(=O)(O)O
-6.64%: activity change, negative = inhibition [6]
inactive: Potency [1] | Potency [2] | Potency [3] | Potency [4] | Potency [5]

Clc1ccc2c(N3CCN(CCCN4CCN(c5ccnc6cc(Cl)ccc56)CC4)CC3)ccnc2c1
inactive: Potency [1] | Potency [2] | Potency [3] | Potency [4] | Potency [5]
-11.2%: activity change, negative = inhibition [6]

O=[N+]([O-])c1cn2c(n1)OC[C@@H](OCc1ccc(OC(F)(F)F)cc1)C2
-9.12%: activity change, negative = inhibition [6]
inactive: Potency [1] | Potency [2] | Potency [3] | Potency [4] | Potency [5]

C[C@@H]1CC[C@@]2(OC1)OC1CC3C4CC=C5CC(O)CCC5(C)C4CCC3(C)C1[C@@H]2C (stereo partly specified)
-1.34%: activity change, negative = inhibition [6]
inactive: Potency [1] | Potency [2] | Potency [3] | Potency [4] | Potency [5]

c1ccc2c(Oc3nc(Nc4ccc(N5CCOCC5)cc4)c4ncn(C5CCCCC5)c4n3)cccc2c1
-17.3%: activity change, negative = inhibition [6]
inactive: Potency [1] | Potency [2] | Potency [3] | Potency [4] | Potency [5]

Cc1cn2cc(C(=O)N(C)CCO)cc(N[C@@H]3CCOc4cccc(C)c43)c2n1
inactive: Potency [1] | Potency [2] | Potency [3] | Potency [4] | Potency [5] | Potency [6]

Oc1cc2c(cc1O)C1c3ccc(O)c(O)c3OCC1(O)C2 (stereo unspecified)
inactive: Potency [1] | Potency [2] | Potency [3] | Potency [4] | Potency [5]
-5.64%: activity change, negative = inhibition [6]

O=C(NC[C@H](O)CO)c1ccncc1Nc1ccc(I)cc1F
inactive: Potency [1] | Potency [2] | Potency [3] | Potency [4] | Potency [5] | Potency [6]

Cn1cc(-c2ccc3ncc(Cc4ccc5ncccc5c4)n3n2)cn1
inactive: Potency [1] | Potency [2] | Potency [3] | Potency [4] | Potency [5] | Potency [6]

Cc1ccc2c(c1)C(=O)[C@]1(O)CCN(c3ccccc3)C1=N2
-18.4%: activity change, negative = inhibition [6]
inactive: Potency [1] | Potency [2] | Potency [3] | Potency [4] | Potency [5]

COc1nccc(-c2c(-c3ccc(F)cc3)ncn2C2CCC(O)CC2)n1 (stereo unspecified)
inactive: Potency [1] | Potency [2] | Potency [3] | Potency [4] | Potency [5] | Potency [6]

C=C1c2cccc(O)c2C(O)=C2C(=O)[C@@]3(O)C(O)=C(C(N)=O)C(=O)[C@@H](N(C)C)[C@@H]3[C@@H](O)[C@H]12
-17.4%: activity change, negative = inhibition [6]
inactive: Potency [1] | Potency [2] | Potency [3] | Potency [4] | Potency [5]

C[C@H](NC(=O)C(=O)Nc1ccccc1C(C)(C)C)C(=O)N[C@@H](CC(=O)O)C(=O)COc1c(F)c(F)cc(F)c1F
-42.2%: activity change, negative = inhibition [6]
inactive: Potency [1] | Potency [2] | Potency [3] | Potency [4] | Potency [5]
